System: Plasmodium falciparum Sir2 (PF13_0152, Sir2A)
Assay: Plasmodium falciparum Sir2A binding compounds – biochemical, small-molecule microarray, 635 nm fluorescence, primary screen (AID 1098);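 further: score merges spot fluorescence intensity with its signal-to-noise ratio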
Details: fluorescence 635 nm, higher = more signal

| Compound | composite z-score |
| --- | --- |
| CC(C)(C)OC(=O)CC[C@]1(C(=O)O)N=C(c2ccc(OCCCO)cc2)O[C@H]1c1ccccc1N=[N+]=[N-] | 1.34 |
| COC(=O)C(CC#Cc1ccc2c(c1)[C@]1(C(=O)N2)[C@H](C(=O)O)[C@H]2C(=O)O[C@H](c3ccccc3)[C@H](c3ccccc3)N2[C@@H]1c1ccc(O)cc1)C(=O)OC | 0.472 |
| COCCOC(=O)N1C(=O)[C@@]2(c3cc(C#Cc4ccc(OC)cc4)ccc31)[C@H](c1ccc(O)cc1)N1[C@H](c3ccccc3)[C@H](c3ccccc3)OC(=O)[C@H]1[C@@H]2C(=O)NC[C@H](O)c1ccccc1 | 1.47 |
| CN1C(=O)C2C=CC(C(O)c3cccs3)N(Nc3ccccc3)C2C1=O (configuration not stated) | 0.748 |
| CC(C)(C)OC(=O)CC[C@@]1(C(=O)NCC(O)CO)N=C(c2ccc(OCCCO)cc2)O[C@@H]1c1ccccc1N=[N+]=[N-] (some centres not stated) | 1.72 |
| C[C@@H]1ON(c2cccc(C(=O)OC(C)(C)C)c2)[C@H](c2ccc(Br)cc2)[C@H]1C(=O)N1C(=O)OC[C@H]1Cc1ccccc1 | 0.801 |
| COc1ccc(C(=O)Nc2ccc(CN3C(=O)[C@@]4(O[C@@H](CCn5cc([C@H](O)c6ccccc6)nn5)[C@H]([Si](C)(C)c5ccc(OC)cc5)[C@H]4C)c4ccccc43)cc2)cc1 | 0.834 |
| CC(C)c1ccc(NN2C(C(O)c3cc(C(F)(F)F)cc(C(F)(F)F)c3)C=CC3C(=O)N(c4ccccc4)C(=O)C32)cc1 (configuration not stated) | 0.91 |

System: not listed separately
Assay: probe aDKK1 binding to arrayed compounds – biochemical, biotinylated probe, 635/667 nm fluorescence, primary screen (AID 1099);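 further: score merges 667nm spot fluorescence with signal to noise across triplicate slides; reference of the scale not given here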
Details: small-molecule microarray, higher = more signal

| Compound | composite z-score |
| --- | --- |
| CCCCC(=C=CC[C@@H](O)c1ccccc1OCCO)CCO | 0.0035 |
| COc1ccc(C(O)C2C=CC3C(=O)NC(=O)C3N2Nc2ccccn2)c2ccccc12 (configuration not stated) | 0.046 |
| COc1cc(CO)cc(I)c1O[C@H]1C=C(C(=O)NCCO)C[C@@H](N(CCN2CCOCC2)C(=O)C2CCOC2)[C@@H]1O (some centres not stated) | -0.424 |
| COC(=O)[C@@]1(Cc2ccc(F)cc2)[C@H]2c3cc(C(=O)N(C)C)n(Cc4ccc(S(C)(=O)=O)cc4)c3C[C@H]2CN1C(=O)c1ccccc1 | 0.883 |
| CC(=O)n1cc(C(O)C2C=CC3C(=O)N(C)C(=O)C3N2Nc2ccccc2)c2ccccc21 (configuration not stated) | 0.906 |
| O=C1O[C@H](c2ccccc2)[C@H](c2ccccc2)N2[C@H]1[C@@H](C(=O)NC[C@H](O)c1ccccc1)[C@]1(C(=O)Nc3ccccc31)[C@H]2c1ccc(OCCO)cc1 | 0.569 |
| C=C(CCCC)C(=O)CC[C@H](OC(C)=O)c1cccc(OCCO)c1 | -0.409 |
| COCCOC(=O)N1C(=O)[C@@]2(c3cc(C#CC4=CCCCC4)ccc31)[C@H](C(=O)Nc1nc3ccccc3s1)[C@H]1C(=O)O[C@H](c3ccccc3)[C@H](c3ccccc3)N1[C@@H]2c1ccccc1OCCO | 0.756 |
| CN1C(=O)C2C=CC(C(O)c3cc(C(F)(F)F)cc(C(F)(F)F)c3)N(N3CCCCC3)C2C1=O (configuration not stated) | 0.853 |
| CN(C)C(=O)[C@@]1(Cc2ccccc2)N=C(c2ccc(OCCCO)cc2)O[C@H]1c1ccccc1N=[N+]=[N-] | 0.898 |
| [N-]=[N+]=NCc1ccccc1[C@@H]1OC(c2ccc(OCCCO)cc2)=N[C@]1(CCS(=O)(=O)c1ccccc1)C(=O)NCc1ccccc1 | 1.14 |
| CCOC(=O)[C@H]1C/C=C/C[C@H](C(=O)OCC)C(=O)O[C@H]2[C@@H](OC)O[C@H](CO)[C@@H](OC(=O)Nc3ccc(C#N)cc3)[C@@H]2OC1=O | -0.114 |
| C#CCN(Cc1ccccc1Br)C(/C=C/c1ccccc1)CO (configuration not stated) | -0.23 |
| CC(C)[C@@H](CO)NC(=O)[C@H]1[C@@H](c2ccccc2)N(c2ccccc2)O[C@@H]1C | -0.343 |
| [N-]=[N+]=Nc1ccccc1C[C@]1(C(=O)NCC(O)CO)N=C(c2ccc(OCCCO)cc2)O[C@H]1c1ccccc1N=[N+]=[N-] (some centres not stated) | 0.963 |
| C=CC[C@]1(C(=O)NCCCOC)N=C(c2ccc(OCCCO)cc2)O[C@H]1c1ccccc1N=[N+]=[N-] | -0.188 |
| C=CCOC(=O)[C@H]1[C@@H]2C(=O)O[C@@H](c3ccccc3)[C@@H](c3ccccc3)N2[C@@H](c2ccc(OCCOC(=O)[C@H]3C[C@H]4C(=O)N5CCC[C@H]5C(=O)N4[C@H]3c3ccc(O)cc3)cc2)[C@]12C(=O)Nc1ccccc12 | -0.202 |
| CN(C)CCCCCCNC(=O)[C@@H]1C[C@@H]2C(=O)N[C@@H](CCCCN)C(=O)N2[C@@H]1c1cccc(OCCO)c1 | 2.69 |
| COCCOC(=O)N1C(=O)[C@@]2(c3cc(C#Cc4ccc(OC)cc4)ccc31)[C@H](C(N)=O)[C@H]1C(=O)O[C@H](c3ccccc3)[C@H](c3ccccc3)N1[C@@H]2c1ccccc1OCCO | 0.714 |

— PubChem BioAssay
